According to PubChem BioAssay AID2061321 (National Center for Advancing Translational Sciences (NCATS), 2025):
Inconclusive results are not listed. Activity calls are given as the source filed them. Calls follow the shape of the dose curve; as a rule, active = well fitted inhibition curve with a large enough effect; inconclusive = small, poorly fitted or top-dose-only effect; inactive = flat fitted curve, though single readings scatter. Non-standard residues stand in square brackets, D forms with d. Residues, ends and D or L forms follow the SMILES beside them. *: point of attachment. Dolaproine = CO[C@@H]([C@@H]1CCCN1)[C@@H](C)C(=O)O; Dil = CC[C@H](C)[C@H](NC)[C@@H](CC(=O)O)OC; NMe2Val = CC(C)[C@@H](C(=O)*)N(C)C

Assay: Identification of antibody-drug conjugate (ADC) payloads which are substrates of ATP-binding cassette drug efflux transporters: ABCG2-H460 cell line
Conditions: H460 MX20 (ABCG2) viability, CellTiter-Glo, 48 h
Text: Antibody-drug conjugates (ADCs) feature an antibody recognizing a specific protein joined to a potent toxic payload. Numerous antibody-drug conjugates have received FDA approval; however, clinical resistance arises. Resistance mechanisms include decreased expression or mutation of the antibody target, impaired payload release, or increased expression of ATP-binding cassette (ABC) efflux transporters associated with multidrug resistance. We therefore sought to characterize the interaction of ABC multidrug transporters with ADC payloads. We performed a high-throughput screen with 27 common ADC payloads using cells lines expressing ABC transporters P-glycoprotein (P-gp, encoded by ABCB1) or ABCG2 (encoded by ABCG2). Confirmatory assays were also performed using cells transfected to express P-gp, ABCG2, or MRP1 (encoded by ABCC1). Several commonly used ADC payloads were substrates of P-gp, including calicheamicin gamma1, monomethyl auristatin E, DM1, and DM4. All the pyrrolobenzodiazepines tested - SJG136, SGD-1882, SG2057, and SG3199 - were substrates of P-gp, ABCG2, and MRP1. […] These findings highlight the risk of transporter-mediated resistance with certain ADC payloads and underscore the importance of selecting payloads that evade ABC transporter recognition in future ADC development.
HEK-293 cells were transfected with empty vector (pcDNA) or vector containing the human ABCB1 (MDR-19), ABCG2 (R-5), or ABCC1 gene (MRP1) and were maintained in EMEM with 2 mg/mL G418 added to maintain transporter expression. The HeLa derivative KB-3-1 and the P-gp overexpressing KB-8-5-11 subline were maintained in DMEM; KB-8-5-11 additionally received 100 ng/mL colchicine. H460 parental cells were obtained from the Division of Cancer Treatment and Diagnosis Tumor Repository, National Cancer Institute at Frederick, MD and were cultured in RPMI. The ABCG2 expressing subline H460 MX20 was generated by selecting H460 cells in 20 nM mitoxantrone. Media in all cases was supplemented with 10% FBS and 1% penicillin-streptomycin. We explored 27 common ADC payloads, in two orthogonal, paired cell line sets-a drug selected and transfected set for each transporter--to identify substrates of the ABC transporters P-gp and ABCG2. Compounds were sourced from Levena Biopharma (San Diego, CA), Selleck Chem (Houston, TX), ChemieTek (Indianapolis, IN), or Microsource Discovery Systems (Gaylordsville, CT). Screening was performed as previously described. Briefly, cells were plated at a density of 500 cells/well in 1536 well plates with compounds added using a 1536-head pin tool (Kalypsys, San Diego CA). Cells were incubated with cytotoxic drugs and processed with CellTiter Glo reagent (Promega, Madison, WI) to determine viability after 48 hours. P-gp substrates were identified by comparing compound activity between paired sets of low-expressing (sensitive) and over-expressing (resistant) cell lines.

Row | Structure (SMILES) | Potency
1 | CC[C@H](C)[C@@H]([C@@H](CC(=O)N1CCC[C@H]1[C@H](OC)[C@@H](C)C(=O)N[C@@H](Cc1ccccc1)C(=O)O)OC)N(C)C(=O)[C@@H](NC(=O)[C@H](C(C)C)N(C)C)C(C)C (NMe2Val-V[Dil][Dolaproine]F-OH) | 42.3 nM (active)
2 | CC[C@@]1(O)C(=O)OCc2c1cc1n(c2=O)Cc2cc3ccccc3nc2-1 | 9.5 nM (active)
3 | CC[C@H](C)[C@@H]1NC(=O)CNC(=O)[C@H]2Cc3c([nH]c4cc(O)ccc34)S(=O)C[C@H](NC(=O)CNC1=O)C(=O)N[C@@H](CC(N)=O)C(=O)N1C[C@H](O)C[C@H]1C(=O)N[C@@H]([C@@H](C)[C@@H](O)CO)C(=O)N2 (stereo partly specified) | 948 nM (active)
4 | COc1cccc2c1C(=O)c1c(O)c3c(c(O)c1C2=O)C[C@@](O)(C(=O)CO)CC3OC1CC(N2CCOC(OC)C2)C(O)C(C)O1 (stereo partly specified) | 3 nM (active)
5 | COc1cc2cc(C(=O)N3C[C@@H](CCl)c4c3cc(O)c3ccccc43)[nH]c2c(OC)c1OC | 1.1 nM (active)
6 | CC[C@H](C)[C@@H]([C@@H](CC(=O)N1CCC[C@H]1[C@H](OC)[C@@H](C)C(=O)N[C@H](C)[C@@H](O)c1ccccc1)OC)N(C)C(=O)[C@@H](NC(=O)[C@H](C(C)C)N(C)C)C(C)C | 1.3 nM (active)
